# An excerpt weighted towards active compounds, which were near 19% of everything screened.
# DT40 TDP1 CPT = DT40-hTDP1 cell growth loss with CPT; chicken DT40 Tdp1-/-;hTDP1 cells + 20 nM CPT, ATP luminescence, 48 h; Potency, µM (titrated, usually from 46.2 µM), for inactives: at the highest dose activity change, negative = growth inhibition, actives largely listed as inhibitors; actives 12% (n = 420,000); AID 686979; also: potency is read from the fitted curve at half-maximal effect; nearly all actives have a fitted effect of over 55% in size
#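 Cell growth measured by CellTiter-Glo luminescence after a minimum 48 h, 37 C compound exposure with 20 nM CPT in Tdp1-knockout DT40 cells stably expressing hTDP1, seeded 400/well; qHTS titration format.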
# IL1B secr inh = inflammasome signaling inhibition, IL-1 beta readout | THP-1 LPS/ATP IL-1B secretion, AlphaLISA, 16 h; active compounds read low | activity change, % at 57.5 µM | actives 4.7% (n = 360,000) | AID 743279; in the data active = activity change below about -50%; inconclusive = mostly about -30% to -49%
#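 Secreted IL-1B measured by AlphaLISA bead assay after 16 h compound exposure of THP-1 cells; compounds (final up to 57.5 uM) added 1 h before LPS (250 ng/mL) and ATP (1.25 mM) stimulation; lower signal means less secretion.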
# TDP1 cell noCPT = qHTS for Inhibitors of human tyrosyl-DNA phosphodiesterase 1 (TDP1): qHTS in cells in absence of CPT. DT40 Tdp1-/- hTDP1 cells, no CPT, ATP luminescence, 48 h. Potency, µM (highest dose often 46.2 µM), for the others: at the highest dose activity change, negative = growth inhibition, hits mostly inhibitors. actives 15% (n = 420,000). AID 686978, 2013; also: potency is read from the fitted curve at half-maximal effect; nearly all actives have a fitted effect of over 55% in size
#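 Growth kinetics read by CellTiter-Glo luminescence after ≥48 hr at 37 °C. Cells: DT40 Tdp1-/- stably carrying human TDP1, 400 per well, compound exposure in the absence of CPT (DMSO vehicle).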
# HT1080NT lethal = kills 2HG-producing HT-1080-NT fibrosarcoma cells; HT-1080-NT fibrosarcoma viability, CellTiter-Glo ATP luminescence, 48 h; Potency, µM (series often up to 46.1 µM), inactives show at the highest dose activity, negative = less viability, most hits filed as cytotoxic; actives 1.6% (n = 360,000);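 also: NT is the 2HG producing partner of a matched IDH1 knockdown line; potency is read from the fitted curve at half-maximal effect; 0% = DMSO-treated cells and -100% = media-only wells without cells; nearly all actives have a fitted effect of over 55% in size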
#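 Compounds were tested in concentration-response format on HT-1080-NT cells for 48 hours at 37 degrees C. Cell viability came from CellTiter-Glo luminescence; curves were classified by r2, response magnitude and activity.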
# HT1080 IDH1KD tx = HT-1080 IDH1 knockdown cell toxicity (counter line); HT-1080 IDH1 knockdown viability, ATP luminescence, 48 h; AID 686971; Potency, µM (titrated, usually from 46.1 µM), for the others: at the top dose activity, negative = toxicity, usual class: cytotoxic; actives 2% (n = 360,000);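 also: potency is read from the fitted curve at half-maximal effect; 0% = DMSO wells and -100% = cell-free medium wells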
#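 IDH1KD HT-1080 cells, 750/well, RPMI + 5% FBS; compound pinned after 2 h settling; 48 h, 37 °C; CellTiter-Glo luminescence; % activity normalised to DMSO and no-cell wells; curves fitted, classed by r2 and efficacy.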
# Numbers without * were called inactive; ? = inconclusive; · = not tested or not shown; [ ] = remark or other dose. Unless noted, calls follow the shape of the dose curve; as a rule, active = well fitted curve in the direction sought with a large enough effect; inconclusive = small, poorly fitted or top-dose-only effect, or another doubt; inactive = no such curve, though single readings can be large; an effect the other way counts as inactive or inconclusive. Unless noted, % is scaled to controls: 0 for no effect and ±100 for the full control effect.
SMILES,DT40 TDP1 CPT,IL1B secr inh,TDP1 cell noCPT,HT1080NT lethal,HT1080 IDH1KD tx
C[C@H](CO)N1C[C@H](C)[C@@H](CN(C)C(=O)Nc2ccc(C(F)(F)F)cc2)Oc2ccc(NS(=O)(=O)c3ccc(F)cc3)cc2C1=O,?,-23,23µM*,-15%,-18%
Cn1c(=O)[nH]c(=O)c2c1nc(N1CCCC1)n2CCCSc1nnnn1-c1ccccc1,21µM*,0,16µM*,-2%,0%
CCc1cccc2c1NC(=O)C21N2CCCC2C(C(=O)c2ccc3ccccc3c2)C12C(=O)Nc1ccccc12 (stereo unspecified),18µM*,-105*,13µM*,-7%,-10%
CCOc1ccc(-c2cc3c(=O)n(CC(=O)NCc4ccccc4)ccn3n2)cc1,?,·,-16%,·,·
Cc1ccc(-c2nnc(CCC(=O)N(C)Cc3nccs3)o2)s1,4%,-8,21µM*,11%,0%
O=C(NCCCc1ccccc1)c1cccc([N+](=O)[O-])c1,-25%,-3,-26%,2%,6%
C/C(CC1CC2=C(CC1(C)C)C(C)(C)CCC2)=N\NC(N)=S (stereo unspecified),6.5µM*,-74*,5.8µM*,?,5.6µM*
Cc1cccc(C)c1OCC(=O)N[C@@H](Cc1ccccc1)[C@@H](O)C[C@H](Cc1ccccc1)NC(=O)[C@H](C(C)C)N1CCCNC1=O,7.9µM*,·,19µM*,·,·
COc1ccc(-c2nc3ccc(NC(C)=O)cc3c(=O)n2Cc2cccc(Cl)c2)cc1COc1ccc(NC(C)=O)cc1,11µM*,·,13µM*,-21%,-14%
O=C(O)CCSc1nnc(-c2cccnc2)n1-c1ccccc1,-2%,1,-2%,3%,11%
O=C1C(=O)N(Cc2cccc([N+](=O)[O-])c2)c2ccccc21,0.65µM*,-24,0.92µM*,-20%,?
CCOc1ccc(C(=O)NCc2ccc3c(c2)CCN3C(=O)c2ccc(Cl)cc2)cc1,-8%,·,2%,·,·
COc1cccc(Cn2c(Oc3cccc(C)c3)nc3c2c(=O)n(C)c(=O)n3C)c1,21µM*,-16,23µM*,?,?
COc1ccccc1CNS(=O)(=O)c1cccs1,11%,14,1%,4%,6%
O=S(=O)(NCC1CCCO1)c1ccc(-c2ccc(S(=O)(=O)NCC3CCCO3)cc2)cc1 (stereo unspecified),0.65µM*,-2,1.8µM*,-10%,-29%
COCCNC(=O)/C(=C/c1ccccc1Cl)c1ccccc1,29µM*,?,?,-1%,-4%
C[C@@H]1NC(=O)c2cc([N+](=O)[O-])cc(I)c2OCC[C@@H](C(=O)NC(CC(=O)O)C(N)=O)NC(=O)[C@H](CC(N)=O)NC1=O (stereo partly specified),7%,-3,-5%,5%,16%
CC1(C)N=C(N)N=C(N)N1c1cccc(C#N)c1,?,26,1µM*,?,0.23µM*
CON(C)C(=O)CC(CNC(=O)OC(C)(C)C)c1ccc(Cl)cc1 (stereo unspecified),?,4,15µM*,1%,-3%
CC(=O)Nc1c(C(=O)O)ccc(C)c1OCc1ccccc1,-21%,4,4%,1%,0%
O=S(=O)(N/N=C1\CC(c2ccccc2)Oc2ccccc21)c1ccccc1 (stereo unspecified),-13%,-27,-13%,-9%,-11%
COc1cccc(NC(=O)c2ccccc2Oc2ccccc2)c1,-7%,-24,-8%,11%,10%
O=C(NCCn1c(C(F)(F)F)nc2ccccc21)[C@H]1CCCN1c1nc(CN2CCCCC2)cs1,-8%,-21,5%,-2%,-2%
COc1ccccc1C(CCN(Cc1ccccc1)C(C)=O)c1ccco1 (stereo unspecified),?,-17,16µM*,?,?
CC1CN(C(=O)Nc2ccc(C(=O)NCc3ccccc3F)cc2)c2ccccc2S1 (stereo unspecified),23µM*,·,15µM*,·,·
SMILES,DT40 TDP1 CPT,IL1B secr inh,TDP1 cell noCPT,HT1080NT lethal,HT1080 IDH1KD tx
CCC(C)C(CO)NCCCn1cnc(C(=O)Nc2ccc(C)c(C)c2)n1 (stereo unspecified),?,-23,?,-2%,-2%
CCOC(=O)c1cc(-c2c(Cl)cccc2Cl)no1,4%,16,-26%,9%,6%
CCOC(=O)C1=C(N)Oc2cc(O)ccc2C1c1ccc(Br)cc1 (stereo unspecified),-28%,27,-14%,-20%,0%
CC1=C(C(=O)NC2CCC(C)CC2)C2(CCC(C)CC2)OC1=O (stereo unspecified),-1%,12,-28%,12%,8%
O=C(Cc1cccs1)Nc1nc(-c2ccc(F)cc2F)cs1,10µM*,-70*,?,-15%,?
CCCOc1ccc(F)cc1-c1cc(C(=O)NCc2ccco2)[nH]n1,?,-17,?,8%,17%
C[C@H](CO)N1C[C@H](C)[C@@H](CN(C)C)Oc2c(NC(=O)CCCCCC(=O)Nc3ccccc3N)cccc2C1=O,18µM*,16,?,0%,-1%
COCCn1c(C)cc(C(=O)CSc2nc(C)nc3sc4c(c23)CCC4)c1C,16µM*,22,21µM*,-6%,-27%
COc1ccc2cc(C(C)C(=O)NC3CCC(O)CC3)ccc2c1 (stereo unspecified),19%,-3,-12%,4%,2%
O=C(c1ccc(COc2c(F)c(F)cc(F)c2F)o1)N1CCN(c2ccc(Cl)cc2)CC1,13µM*,-5,16µM*,8%,?
COc1cc(CNCCc2ccc(S(N)(=O)=O)cc2)ccc1OCc1ccc(Cl)cc1,23µM*,-78*,?,-4%[9.24 µM],13µM*
COc1ccccc1/C=N\N=C(\N)c1ccccn1,-5%,17,-1%,17%,?
CN1CCN(c2ncnc3c2ncn3[C@H]2CN(Cc3ccccc3)C[C@@H](CO)O2)CC1,?,-8,-23%,3%,14%
CCOC(=O)c1sc(N)c(C(=O)Nc2ccccc2OC)c1C,2.9µM*,15,2.9µM*,?,7.3µM*
O=C(CC1C(=O)NCCN1Cc1ccccc1)NC1CCCCC1 (stereo unspecified),-13%,13,-16%,1%,7%
CN1CCN(C(=O)C2=C[C@@H](c3coc4ccccc4c3=O)C[C@@H](OCc3ccc(CO)cc3)O2)CC1,2%,12,-8%,7%,14%

# Source: PubChem BioAssay
